Compound activity (PubChem)
Only some compounds are listed: those with a hit (about 12% of all), similar ones and a draw of the others.
G9a block: G9a (human) methyltransferase inhibition. Potency, µM (doses to about 102 µM), without a hit: top-dose activity, negative = inhibition, hits mostly inhibitors. Q96KQ7. 8.8% of 350,000 active. AID 504332. G9a H3K9 monomethylation, AlphaScreen, 2 h; further: on the % scale 0 is the no-effect control and ±100 the full control effect; nearly all actives have a fitted effect of over 75% in size
Target sequence (Q96KQ7 913-1193 limits assumed): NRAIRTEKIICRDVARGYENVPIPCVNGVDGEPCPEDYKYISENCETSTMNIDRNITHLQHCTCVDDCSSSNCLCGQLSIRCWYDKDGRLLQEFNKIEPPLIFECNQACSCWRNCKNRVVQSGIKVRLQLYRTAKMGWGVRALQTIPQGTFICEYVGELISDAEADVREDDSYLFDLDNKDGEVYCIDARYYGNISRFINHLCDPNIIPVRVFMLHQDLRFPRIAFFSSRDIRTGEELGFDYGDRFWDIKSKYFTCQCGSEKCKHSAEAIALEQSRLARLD
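Chemiluminescent proximity detection of H3K9 monomethylation, read after 10 min bead incubation in the dark. Reaction: 20 nM G9a, 500 nM biotin-H3K9 peptide, 20 uM SAM cofactor, 2 h, room temperature, following 15 min enzyme-compound preincubation.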
HP1b binding inh: inhibitors of HP1-beta chromodomain binding to methylated histone tails; P83916; AlphaScreen HP1-beta / biotin-H3K9me3 peptide binding; Potency, µM (series often up to 114 µM), without a hit: at the top dose activity change, negative = inhibition, usual class: inhibitors; 0.56% of 390,000 active; AID 540317; further: nearly all actives have a fitted effect of over 70% in size
Target sequence (P83916 whole entry, looked up): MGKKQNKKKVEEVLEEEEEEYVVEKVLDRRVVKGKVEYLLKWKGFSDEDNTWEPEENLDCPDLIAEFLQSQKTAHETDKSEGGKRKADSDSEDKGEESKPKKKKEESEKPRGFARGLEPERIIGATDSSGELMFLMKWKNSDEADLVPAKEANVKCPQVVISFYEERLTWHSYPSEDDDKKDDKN
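AlphaScreen: HP1-beta (50 nM) preformed 30 min with biotin-H3(1-18)K9me3 peptide (50 nM) in PBS pH 7.4, 0.01% Tween-20. Compound added for 30 min at RT, then streptavidin donor/nickel chelate acceptor beads (10 ug/mL) for 30 min.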
BAZ2B block: blocks human BAZ2B. Q9UIF8. AlphaScreen BAZ2B-H3K14Ac peptide displacement. Potency, µM (top dose mostly 114 µM), inactives show at the top dose activity change, negative = inhibition, usual class: inhibitors. 4.4% of 360,000 active. AID 504333; further: on the % scale 0 is the no-effect control and ±100 the full control effect; nearly all actives have a fitted effect of over 60% in size
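Inhibition is scored as reduced AlphaScreen emission. The BAZ2B/b-H3(5-23)K14Ac complex (50 nM each) in PBS pH 7.4, 0.01% Tween-20 meets compound (up to 110 uM) for 30 min at RT before bead addition.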
Sfp PPTase inh: blocks B. subtilis Sfp PPTase activity; 3.5% of 310,000 active; Q9F4F7; Potency, µM, for the others: largest response in the series, negative = inhibition, most hits filed as inhibitors; Biochemical Sfp PPTase activity, qHTS;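 further: the enzyme is Sfp with the accession as filed and its product quenches rhodamine fluorescence; 0% = enzyme reaction without inhibitor and -100% = no enzyme wells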
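Step 1, compound plus 15 nM Sfp-PPTase, 15 min, room temperature. Step 2, add rhodamine-CoA (5 uM) and BHQ-2-YbbR (12.5 uM). Step 3, read 525/598 nm fluorescence at 0 and 30 min.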
JMJD2A Tudor inh: inhibitors of human JMJD2A Tudor domain; 4.4% of 390,000 active; Potency, µM (titrated, usually from 114 µM), without a hit: at the highest dose activity change, negative = inhibition, usual class: inhibitors; AID 504339; AlphaScreen JMJD2A-Tudor / H3K4me3 peptide binding; O75164; further: on the % scale 0 is the no-effect control and ±100 the full control effect; nearly all actives have a fitted effect of over 50% in size
An asterisk follows results filed as active; [ ] = remark or other dose. The call rests on the fitted dose curve; in most records, active means well fitted curve in the direction sought with a large enough effect; inconclusive means small, poorly fitted or top-dose-only effect, or another doubt; inactive means no such curve, though single readings can be large; an effect the other way counts as inactive or inconclusive. Potency means the concentration at half of the fitted maximal effect.

How did COc1cc(OC)cc(-c2nc3nc(C)c(CCC(=O)Nc4ccc(C)cc4C)c(C)n3n2)c1 do in these assays?
G9a block: 0.7%[59 µM]; HP1b binding inh: 31.9%; BAZ2B block: -4.5%; JMJD2A Tudor inh: 2.7%

What do the screens show for `O=C(N/N=C/c1oc(O)c2ccccc12)c1ccccc1O`?
G9a block: 35.5µM*; HP1b binding inh: -17.1%; BAZ2B block: -7.8%; Sfp PPTase inh: 29.9%; JMJD2A Tudor inh: -16.0%

How did COc1ccc(OC)c(CN2CCN(C(=O)c3ccc(F)cc3)CC2)c1 do in these assays?
G9a block: 31.6µM*; HP1b binding inh: inconclusive; BAZ2B block: inconclusive; Sfp PPTase inh: -8.9%; JMJD2A Tudor inh: 25.1µM*

How did O=C(O)C1CCN(S(=O)(=O)c2cccc3nonc23)CC1 do in these assays?
G9a block: 15.2%; HP1b binding inh: 30.6%; BAZ2B block: -14.7%; Sfp PPTase inh: 13.6%; JMJD2A Tudor inh: 14.1%

Results for O=S(=O)(/N=C/c1c(O)ccc2ccccc12)c1ccccc1 ?
G9a block: 1.41µM*; HP1b binding inh: 79.4µM*; BAZ2B block: -20.3%; Sfp PPTase inh: -1.2%; JMJD2A Tudor inh: 56.2µM*

Results for CC(C)Oc1ccc(Cn2c(-c3ccco3)n[nH]c2=S)cc1 ?
G9a block: 0.708µM*; HP1b binding inh: -10.4%; BAZ2B block: -35.4%; Sfp PPTase inh: inconclusive; JMJD2A Tudor inh: 39.8µM*

What do the screens show for `Cc1ccc(OCCN(C)C)c([N+](=O)[O-])c1`?
G9a block: inconclusive; HP1b binding inh: inconclusive; BAZ2B block: inconclusive; Sfp PPTase inh: -1.2%; JMJD2A Tudor inh: 8.91µM*

What do the screens show for `CC1=C(C#N)C(c2ccoc2)C(C(=O)OCc2ccccc2)=C(N)S1` (centres undefined)?
G9a block: inconclusive; HP1b binding inh: 20.7%; BAZ2B block: 4.3%; Sfp PPTase inh: -28.2%; JMJD2A Tudor inh: inconclusive

What do the screens show for `COc1c([N+](=O)[O-])c(=O)n(-c2ccccc2)c2ccccc12`?
G9a block: inconclusive; HP1b binding inh: 26.1%; BAZ2B block: -25.1%; Sfp PPTase inh: 17.8µM*; JMJD2A Tudor inh: -15.9%

Results for Cc1ccc(C)c(-c2nnc(NC(=O)COc3ccccc3)o2)c1 ?
G9a block: -20.8%; HP1b binding inh: 25.7%; BAZ2B block: -6.5%; JMJD2A Tudor inh: -28.8%

How did COc1ccc(C(=O)NCC(=O)N2CCCC(C)C2)cc1OC (centres undefined) do in these assays?
G9a block: 8.1%; HP1b binding inh: 15.6%; Sfp PPTase inh: 1.6%; JMJD2A Tudor inh: -9.8%

Results for Cc1ccc(S(=O)(=O)c2nnn3c2nc(NC(C)C)c2sccc23)cc1 ?
G9a block: -12.9%[59 µM]; HP1b binding inh: 36.4%; BAZ2B block: -19.8%; JMJD2A Tudor inh: -3.3%

What do the screens show for `CC1(C)CC(=O)C(=Cc2cn(-c3ccccc3)nc2-c2ccccc2)C(=O)C1`?
HP1b binding inh: 42.6%; JMJD2A Tudor inh: -0.4%

How did COc1ccc(N2CCN(S(=O)(=O)CCNC(=O)Cc3ccc(-c4ccccc4)cc3)CC2)cc1 do in these assays?
G9a block: 5.9%[59 µM]; HP1b binding inh: 6.7%[57 µM]; BAZ2B block: -5.0%; JMJD2A Tudor inh: -11.2%

How did Cc1ccc(Sc2ccc(CN3CCCC3)cc2[N+](=O)[O-])cc1 do in these assays?
G9a block: inconclusive; HP1b binding inh: inconclusive; BAZ2B block: inconclusive; Sfp PPTase inh: -4.2%; JMJD2A Tudor inh: 44.7µM*

How did CC(=O)N(Cc1ccccc1)c1ccccc1C(=O)O do in these assays?
G9a block: 17.9%; HP1b binding inh: 32.4%; BAZ2B block: -9.4%; Sfp PPTase inh: 24.5%; JMJD2A Tudor inh: 10.0%

Results for O=C(NC1CC1)c1ccc(Cn2c(SCc3cccc(F)c3)nc3cccnc32)cc1 ?
G9a block: 3.0%[59 µM]; HP1b binding inh: 26.0%; BAZ2B block: -20.6%; JMJD2A Tudor inh: -1.3%

What do the screens show for `Nc1[nH]c(=O)nc(Nc2ccccc2)c1N=O`?
HP1b binding inh: 34.1%; JMJD2A Tudor inh: 35.5µM*
